From the supplement of paper PMC5641865, “A screen for kinase inhibitors identifies antimicrobial imidazopyridine aminofurazans as specific inhibitors of the Listeria monocytogenes PASTA kinase PrkA” (The Journal of Biological Chemistry, 2017)
Counter-ions that a name gives are not always drawn. ± gives the standard deviation of the averaged measurements.

Tested on: Listeria monocytogenes 10403S
Experiment: growth inhibition relative to ceftriaxone-alone control; higher = stronger potentiation of ceftriaxone growth inhibition
Conditions: 10 µM; ceftriaxone 1 ug/ml; 12 h
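Also: End-point A600 read in BHI broth at 37 °C with 2% DMSO, inhibition computed as (1 − OD with compound plus ceftriaxone ÷ OD with ceftriaxone only) × 100.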

| SMILES | growth inhibition [%] |
| --- | --- |
| CS(=O)(=O)Nc1ccc(-c2cc(-c3ccccc3)cc(C(N)=O)c2N)cc1 | 29.1 ± 20 |
| NC1(Cc2ccc(Cl)cc2)CCN(c2ncnc3[nH]ccc23)CC1 | 35 ± 20 |
| CN1CCN(c2ccc3nc(-c4c(N)c5c(F)cccc5[nH]c4=O)[nH]c3c2)CC1 [Dovitinib (TKI-258)] | 1.47 ± 0.1 |
| CC(C)CC(=O)Nc1n[nH]c2c1CN(C(=O)C1CCN(C)CC1)C2(C)C | -44.3 ± 75 |
| NC(=O)Nc1cc(-c2cccc(F)c2)sc1C(=O)N[C@H]1CCCNC1 | 16.7 ± 12 |
| Nc1nccc(C#Cc2cncnc2Nc2ccc(OCc3cccc(F)c3)c(Cl)c2)n1 | 8.9975 ± 0.0066 |
| Fc1ccc(-c2nn3ncccc3c2-c2ccnc(Nc3ccc4c(c3)OCCO4)n2)cc1 | -7.99 ± 5.2 |
| C=CC(=O)Nc1cccc(Oc2nc(Nc3ccc(N4CCN(C)CC4)cc3OC)ncc2Cl)c1 | -1.74 ± 9.7 |
| Cc1ccc(C(=O)NC2CC2)cc1-c1ccc2[nH]ncc2c1 | 8.37 ± 0.62 |
| Cc1ccc(Nc2nccc(N(C)c3ccc4c(C)n(C)nc4c3)n2)cc1S(N)(=O)=O [Pazopanib HCl] | 20.4 ± 13 |
| Cc1cc(O)cc(C)c1/C=C/c1cncc(C(N)=O)c1 | -0.223 ± 2.4 |
| O=C(Nc1n[nH]c2nc(-c3ccco3)c(Br)cc12)C1CC1 | -3.36 ± 3.1 |
| Cc1c(CN2CCN(C(=O)[C@H](C)O)CC2)sc2c(N3CCOCC3)nc(-c3cnc(N)nc3)nc12 | 22.8 ± 8.1 |
| O=S(=O)(CCOCc1ccc(-c2ccc3ncnc(Nc4ccc(OCc5cccc(F)c5)c(Cl)c4)c3c2)o1)c1ccccc1 | -11.6 ± 11 |
| C[C@@H](Oc1cc(-n2cnc3ccc(OCC4CCN(C)CC4)cc32)sc1C(N)=O)c1ccccc1Cl | -2.37 ± 3 |
| CCn1c(-c2nonc2N)nc2c(C#CC(C)(C)O)ncc(OCC3CCNCC3)c21 | 29.8 ± 9.6 |
| O=C1NC(=O)C(c2ccccc2Cl)=C1Nc1cccc(O)c1 | -3.8 ± 3.6 |
| O=C(Nc1c[nH]nc1-c1nc2ccc(CN3CCOCC3)cc2[nH]1)NC1CC1 | 55.7 ± 25 |
| CS(=O)(=O)CCNCc1coc(-c2ccc3ncnc(Nc4ccc(OCc5ccccc5)cc4)c3c2)c1 | 4.98 ± 4.3 |

| SMILES | growth inhibition [%] |
| --- | --- |
| CC(C)COC(=O)c1ccc2c(c1)/C(=C/Nc1ccc(S(N)(=O)=O)cc1)C(=O)N2 | -6.41 ± 14 |
| CCCN1CCC(c2ccc(Nc3nc(Nc4cc(F)ccc4C(N)=O)c4cc[nH]c4n3)c(OC)c2)CC1 | -8.21 ± 4.5 |
| O=C(Nc1ccc(OC(F)(F)F)cc1)c1sccc1NCc1ccnc2ccccc12 | 35.9 ± 3.9 |
| CCn1c(-c2nonc2N)nc2ccncc21 | -0.136 ± 1.1 |
| Cc1cnc(Nc2ccc(N3CCN(C)CC3)cc2)nc1Nc1cccc(S(=O)(=O)NC(C)(C)C)c1 | 42.3 ± 24 |
| CO[C@@H](C(=O)N1Cc2[nH]nc(NC(=O)c3ccc(N4CCN(C)CC4)cc3)c2C1)c1ccccc1 | 45.2 ± 16 |
| Clc1ccc(C2(c3ccc(-c4cn[nH]c4)cc3)CCNCC2)cc1 | 100 ± 1.4 |
| CC[C@@H]1C(=O)N(C)c2cnc(Nc3ccc(C(=O)N[C@H]4CC[C@H](N5CCN(CC6CC6)CC5)CC4)cc3OC)nc2N1C(C)C [BI6727 (Volasertib)] | 56.9 ± 16 |
| Cc1[nH]c(/C=C2\C(=O)Nc3ccc(S(=O)(=O)N(C)c4cccc(Cl)c4)cc32)c(C)c1C(=O)N1CCN(C)CC1 | 51.3 ± 11 |
| Cc1c2ccc(N(C)c3ccnc(Nc4cccc(S(N)(=O)=O)c4)n3)cc2nn1C | 2.52 ± 4.2 |
| CN(C)c1cc2c(Nc3ccc4c(cnn4Cc4ccccc4)c3)ncnc2cn1 | -7.88 ± 0.099 |
| O=c1c(O)c(-c2ccc(O)c(O)c2)oc2cc(O)cc(O)c12 [Quercetin (Sophoretin)] | 20.4 ± 13 |
| COc1ccc2ncn(-c3cc(O[C@H](C)c4ccccc4C(F)(F)F)c(C(N)=O)s3)c2c1 | 0.811 ± 11 |
| Nc1ccc(C#Cc2cncnc2Nc2ccc(OCc3cccc(F)c3)c(Cl)c2)cc1 | -6.22 ± 2.5 |
| CN(C)c1ccc(-c2nc3ncc(Cl)c(N4CCN(CC(=O)Nc5nccs5)CC4)c3[nH]2)cc1 | 15.3 ± 0.56 |
| CCN1CCC(CC(=O)Nc2n[nH]c3nnc(-c4cccc(F)c4F)cc23)CC1 | 7 ± 6.8 |
| COc1ccc(-c2cc3c(C)nc(N)nc3n([C@H]3CC[C@H](OCCO)CC3)c2=O)cn1 | 12.2 ± 9.5 |
| O=C(NOCC1CC1)c1ccc(F)c(F)c1Nc1ccc(I)cc1Cl | 8.54 ± 25 |
| CN(C)Cc1cccc(N=C(c2ccccc2)c2c(O)[nH]c3cc(C(=O)N(C)C)ccc23)c1 | 26.5 ± 1.6 |
